Assay [1] in a line: qHTS RealTime-Glo MT Cell Viability Assay in HepG2 cells - 40 hour (AID 1224870). Also: nearly all actives have a fitted effect of over 50% in size. The essentials: (§1)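 Real-time viability: cells seeded at 600 per well together with NanoLuc and cell-permeant prosubstrate, compounds added after 5 h incubation. Luminescence tracked at 0, 8, 16, 24, 32 and 40 h of exposure.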
The nature of assay [2]: qHTS RealTime-Glo MT Cell Viability Assay in HEK293 cells - 16 hour (AID 1224872). Also: top concentration of the series differs between compounds; nearly all actives have a fitted effect of over 50% in size. The procedure, abridged:
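Assay medium contained NanoLuc luciferase plus cell-permeant prosubstrate, added with HEK293 cells at 600 cells/well. After 5 h at 37 C/5% CO2 compounds were added; plates stayed at 37 C for 40 h with serial luminescence reads.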

A short description of assay [3]: qHTS RealTime-Glo MT Cell Viability Assay in HepG2 cells - 8 hour (AID 1224873). Also: nearly all actives have a fitted effect of over 55% in size. The procedure, abridged: as §1
Assay [4] is described as follows: qHTS RealTime-Glo MT Cell Viability Assay in HEK293 cells - 40 hour (AID 1224874). Also: nearly all actives have a fitted effect of over 50% in size. Also: potency is read from the fitted curve at half-maximal effect. To be noted: RealTime-Glo luminescence; max response: stronger effect = lower value. The procedure, abridged:
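Kinetic, non-lysing viability readout. Seed HEK293 (600/well) with reagent, incubate 5 h at 37 C/5% CO2, pin 23 nL compound in DMSO, incubate at 37 C, read luminescence at 0, 8, 16, 24, 32, 40 h.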

Assay [5] can be described thus: A CellTox Green Cytotoxicity Assay to monitor cytotoxicity in HEK293 cells - 24 hour (AID 1224875). Also: series mostly up to about 77 µM; nearly all actives have a fitted effect of over 45% in size. The procedure, abridged: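 Real-time, in one plate: 600 HEK293 cells/well with dead-cell DNA dye, pinned compound after 5 h, 37 C incubation over 40 h; viable cells give no appreciable fluorescence.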
Assay [6] is described as follows: A CellTox Green Cytotoxicity Assay to monitor cytotoxicity in HepG2 cells - 16 hour (AID 1224876). Also: nearly all actives have a fitted effect of over 45% in size. The essentials: (§2)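 Cytotoxicity was tracked as dead-cell DNA fluorescence in HepG2 cells treated with test compounds at 37 C; each time-point value comes from one kinetic series spanning 0, 8, 16, 24, 32 and 40 h.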
Assay [7] in a line: qHTS RealTime-Glo MT Cell Viability Assay in HepG2 cells - 32 hour (AID 1224877). Also: nearly all actives have a fitted effect of over 55% in size. The essentials: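 qHTS, HepG2, 600 cells/well, RealTime-Glo (NanoLuc + prosubstrate) added with cells; 5 h preincubation; DMSO compound addition; 37 C; luminescence at 0/8/16/24/32/40 h.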
Assay [8] can be described thus: A CellTox Green Cytotoxicity Assay to monitor cytotoxicity in HepG2 cells - 24 hour (AID 1224878). Also: nearly all actives have a fitted effect of over 45% in size. The procedure, abridged: as §2
Assay [9] in a line: A CellTox Green Cytotoxicity Assay to monitor cytotoxicity in HepG2 cells - 40 hour (AID 1224879). Also: nearly all actives have a fitted effect of over 40% in size. The procedure, abridged:
as §2

“And” between values parts separate entries of the source, which are not always exact repeats. Equal entries are not always repeated. Records with an inconclusive call do not appear. Values without a mark were called inactive. The source made the active and inactive calls. Calls follow the shape of the dose curve; as a rule, active = well fitted curve in the direction sought with a large enough effect in the repeat runs; inconclusive = weak or mixed curves; inactive = no such curve, though single readings can be large; an effect the other way counts as inactive or inconclusive.
% is scaled to controls: 0 for no effect and ±100 for the full control effect.

Regarding `Cn1c([N+](=O)[O-])cnc1COC(N)=O`, the Potency result in assay [1], in assay [2], in assay [3], in assay [5], in [6] and in assay [7] was “inactive” in each case. The Potency entry in assay [8] is “inactive”. The max response in [4] was 0.779% and 12.4%.

Turning to `NCc1cccc(CN)c1`, the Potency result in assay [1], in assay [2], in assay [6], in assay [7], in [8] and in assay [9] was “inactive” in each case. Besides, the max response in [4] is -20.2% and 8.99%.

Consider `CC(=O)CCc1ccccc1`, for which the Potency result in [1], in assay [2], in assay [5], in [6], in assay [7] and in [8] was “inactive” throughout. The Potency entry in assay [9] was “inactive”. In addition, the max response in assay [4] is 1.52% and -3.07%.

For `OCC#CCO`, the Potency entry in [1], in assay [2], in assay [5], in [6], in assay [7] and in assay [8] was “inactive” each time. Further, in [4], the max response is 0.572% and 1.12%.

Turning to `CCCCC(CC)COC(C)=O` (stereo not given), the Potency result in assay [1], in [2], in assay [3], in assay [5], in [6] and in assay [7] was “inactive” each time. For the same compound, the Potency result in assay [8] and in [9] was “inactive” in each case. For the same compound, the max response in [4] is 1.23% and 1.38%.

For `CCC(=O)O`, the Potency entry in [1], in [2], in assay [3], in [5], in assay [6] and in assay [7] was “inactive” throughout. Further, the Potency result in [8] and in [9] was “inactive” each time. The max response in [4] was 12.8% and 8.4% and 13%.

Turning to `OC[C@@H](O)[C@@H](O)[C@H](O)[C@@H](O)CO`, the Potency entry in [1], in assay [2], in assay [5], in assay [6], in assay [7] and in assay [8] was “inactive” each time. Further, the Potency entry in [9] was “inactive”. In addition, the max response in assay [4] is -13% and 0.936%.

Consider `OCCOCCOCCOCCO`, for which the Potency result in [1], in assay [2], in assay [3], in assay [5], in assay [6] and in [7] was “inactive” in each case. The Potency result in [8] and in assay [9] was “inactive” in each case. The max response in assay [4] is 0.824% and 6.75%.

For `Cc1cc(=O)[nH]c(C(C)C)n1`, the Potency entry in assay [1], in assay [2], in assay [5], in assay [6], in assay [7] and in [8] was “inactive” each time. For the same compound, the max response in assay [4] is 1.9% and -0.481%.

`O=[N+]([O-])C(CO)(CO)CO`: the Potency result in assay [1], in assay [2], in [5], in [6], in [7] and in assay [8] was “inactive” throughout. Also, the max response in assay [4] is 10.8%.

On to `CC1=C(/C=C/C(C)=C/C=C/C(C)=C/CO)C(C)(C)CCC1`, for which the Potency result in assay [1], in assay [2], in assay [3], in assay [5], in assay [6] and in assay [7] was “inactive” throughout. For the same compound, the Potency result in assay [8] and in assay [9] was “inactive” in each case. For the same compound, the max response in assay [4] was -27.5% and -20.7%.

On to `CCOC(=O)/C=C\C(=O)OCC`, for which the Potency result in [1], in [2], in [3], in [5], in [6] and in assay [7] was “inactive” each time. Moreover, the Potency entry in assay [8] and in [9] was “inactive” throughout. The max response in assay [4] was 0.421% and 21.2%.

As to `CC1COc2ccccc2N1C(=O)C(Cl)Cl` (stereo not given), the Potency result in assay [1], in assay [2], in [3], in assay [5], in [6] and in assay [7] was “inactive” throughout. For the same compound, the Potency entry in assay [8] and in [9] was “inactive” in each case. Further, in assay [4], the max response is -21%.

On to `CC[Si](OC(C)=O)(OC(C)=O)OC(C)=O`, for which the Potency entry in assay [1], in assay [2], in assay [5], in assay [6], in assay [7] and in [8] was “inactive” throughout. Also, the max response in assay [4] was 13.5% and 2.5%.

With `OC[C@@H](O)[C@H](O)[C@H](O)[C@@H](O)CO`, the Potency result in assay [1], in assay [2], in assay [3], in [5], in assay [6] and in assay [7] was “inactive” throughout. Also, the Potency entry in assay [8] and in assay [9] was “inactive” throughout. Besides, the max response in [4] is 7.24% and 7.63%.

Regarding `O=C(c1ccc(O)cc1)c1ccc(O)cc1O`, the Potency result in assay [1], in [2], in assay [3], in assay [5], in assay [6] and in assay [7] was “inactive” throughout. Besides, the Potency result in assay [8] and in [9] was “inactive” throughout. Moreover, the max response in [4] was -21.4%.

`NCCNCCNCCNCCN`: the Potency entry in assay [1], in assay [2], in assay [3], in assay [5], in assay [6] and in [7] was “inactive” throughout. The Potency entry in [8] and in [9] was “inactive” each time. Further, in assay [4], the max response is 1.39% and 5.6%.

Take `CC(C)Cc1ccccc1`: the Potency result in assay [1], in assay [2], in assay [5], in [6], in assay [7] and in assay [8] was “inactive” each time. The max response in assay [4] was 14.2% and -0.413%.

For the compound `S=c1nc[nH]c2nc[nH]c12`, the Potency entry in assay [1], in [2], in assay [3], in [5], in assay [6] and in assay [7] was “inactive” each time. Moreover, in assay [8], the Potency entry is “inactive”. Besides, the Potency in assay [4] was 16.9 µM (active).

The values are drawn from PubChem BioAssay (Tox21).
